Screening results (PubChem BioAssay)
A selection: hits, their analogues and other compounds. The true share with any hit is near 4.6%.
D1 potentiator = enhances dopamine response at the human D1 receptor; 0.036% of 360,000 active; HEK293 TREx D1 cells, calcium flux, dopamine EC20 potentiation; P21728; potentiation, % at 10 µM; in the data active = potentiation above about 30%; note: 0% is about no effect
TRHR agonist = agonists of human TRH receptor. P34981. TRHR cells, calcium flux fluo-8, FDSS agonist mode. activation, % at 2 µM. 0.18% of 360,000 active. AID 493084; note: 0% is about no effect
Target sequence (P34981 whole entry, looked up): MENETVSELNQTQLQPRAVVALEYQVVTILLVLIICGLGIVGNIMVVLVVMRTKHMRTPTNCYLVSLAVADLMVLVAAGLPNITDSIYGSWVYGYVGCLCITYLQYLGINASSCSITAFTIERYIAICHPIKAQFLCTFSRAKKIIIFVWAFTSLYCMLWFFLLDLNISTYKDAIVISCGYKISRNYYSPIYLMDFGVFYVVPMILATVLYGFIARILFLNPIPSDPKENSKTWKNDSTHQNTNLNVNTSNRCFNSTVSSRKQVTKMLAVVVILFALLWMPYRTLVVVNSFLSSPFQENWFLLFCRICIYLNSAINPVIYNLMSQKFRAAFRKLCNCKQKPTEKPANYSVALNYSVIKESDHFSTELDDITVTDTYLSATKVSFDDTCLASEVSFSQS
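In this calcium-flux screen, cells bearing human TRHR are dye-loaded with fluo-8, baselined for 10 cycles, then exposed to library compounds; positive kinetic calcium responses during the agonist phase mark hits, with TRH as control.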
D1 ag = activates the human D1 dopamine receptor; P21728; HEK293 T-REx D1 cells, calcium flux, agonist mode; activation, % at 2 µM; 1% of 360,000 active; note: 0% is about no effect
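Agonism was scored from calcium flux recorded over 180 s (1 read/s) after pintool compound addition, following a 10-cycle baseline. Cells were inducible force-coupled HEK293 TREx D1, plated overnight at 30 C and loaded with no-wash calcium dye.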
TRHR enhancer = allosteric enhancers of human TRH receptor; AID 493056; TRHR cells, fluo-8 calcium fluorescence, EC20 TRH enhancement; 0.66% of 360,000 active; P34981; enhancement, % at 2 µM; in the data active = enhancement above about 30%; note: 0% is about no effect
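Enhancer read-out: after compound pinning and an initial kinetic agonist-mode read, an EC20 of TRH (10 nM final) was injected and fluo-8 calcium signal (Ex 480/Em 530) followed at 1 s/cycle for 100 cycles in TRHR-expressing cells.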
D1 antag = blocks dopamine activation of the human D1 receptor; activity change, negative = inhibition, % at 10 µM; P21728; 3.2% of 360,000 active; HEK293 TREx D1 cells, calcium flux, dopamine EC80; stronger effect = lower value; in the data active = activity change below about -30%; note: % is set by controls: 0 for no effect and ±100 for the full control effect
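Kinetic fluorescence of a calcium dye serves as the read-out. D1-expressing Hek293 Trex cells, induced overnight at 30 C, are exposed to compound for 180 s before an EC80 dopamine addition, then read 180 s further.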
Active calls of the source: *; . = not tested or not shown. Cut-off read from the data, not from the text of the source, unless noted: active = activation above about 30%; inactive = the rest.

SMILES	D1 potentiator	TRHR agonist	D1 ag	TRHR enhancer	D1 antag
CC(C)c1ccc(OCCCCN2CCCCC2)cc1	5	2	12	3	6
O=C(COc1cccc2c1CCN(Cc1ccccc1F)C2=O)N1CCCCC1	1	0	3	-3	-10
Cc1cc(O)c(-c2ccnc3cc(-c4ccccc4)nn23)cc1Cl	-1	-2	0	6	-3
O=C(Cn1nc(N2CCN(c3ccccc3)CC2)ccc1=O)NCc1ccccc1F	-3	0	0	-3	-37*
COc1ccc(Cl)cc1NC(=O)c1cc2nc(-c3ccc4c(c3)OCO4)cc(C(F)(F)F)n2n1	-3	-1	1	1	9
COc1ccc(C(=O)Nc2cccc(C(=O)N/N=C/c3ccc(OC)cc3OC)c2)cc1	-8	0	1	-4	-48*
Cc1ccc(NC(=O)C2CCC(CNS(=O)(=O)c3ccc4c(c3)CCCC(=O)N4)CC2)cc1F (centres undefined)	2	0	2	2	-9
COc1ccc(C2(c3ccc(OC)cc3)NC(=O)N(CC(=O)Nc3ccccc3C(F)(F)F)C2=O)cc1	-9	1	2	-13	7
O=C1NC(=S)N/C1=C\c1ccc(Oc2ccc(C(F)(F)F)cc2[N+](=O)[O-])c(Cl)c1	3	0	0	-1	-52*
CC(=O)Oc1ccc(Cn2cnc3cc4ccccc4cc32)cc1	-10	1	11	4	-42*
CC(=O)c1cc2c(cc1N/C(=N/S(=O)(=O)c1ccc(C)cc1)c1ccc(F)cc1)OCO2	0	0	4	2	3
OC(CC#CCN1CCOCC1)(c1ccccc1)c1ccccc1	-7	0	-3	-2	-31*
O=C(Nc1ccc(S(=O)(=O)NCc2ccccc2)cc1)Nc1ccc2c(c1)OCO2	-10	1	8	3	-40*
COc1ccc(-n2ncc3c(NCCCn4ccnc4)ncnc32)cc1	3	0	-1	17	-11
CC1CC(C)CN(CCOc2ccc(Cl)cc2Cl)C1 (centres undefined)	-23	0	10	0	-28
CCc1ccccc1NC(=O)Cn1c(=O)n(Cc2ccc(OC)cc2)c(=O)c2oc3ccccc3c21	-2	-1	-1	35*	3
Cc1onc(-c2ccccc2)c1C(=O)NNC(=O)c1ccccc1	-6	0	1	-1	4
CCN(c1ccccc1)S(=O)(=O)c1cccc(C(=O)NCc2cccnc2)c1	4	-1	8	10	2
NNc1nc(-c2ccccc2)cc(-c2ccccc2)n1	-4	0	5	-3	1
COc1ccccc1/C=N/NC(=O)c1ccc(NC(=O)c2ccccc2Br)cc1	-2	0	10	4	-28
COc1ccc(NC(C)C(=O)N/N=C/c2ccccc2OCc2cccc(Br)c2)cc1 (centres undefined)	-1	0	4	34*	-10
O=C(NCC(c1ccco1)S(=O)(=O)c1cccs1)c1ccc(F)c(F)c1 (centres undefined)	-1	0	1	23	.
O=C(O)CCc1ccc(-c2ccc(F)cc2)n1NC(=O)c1ccco1	-4	1	1	5	-88*
Cc1ccc(C)c(OCCC(=O)OCC(=O)NC2CC2)c1	1	0	3	6	-20
COc1cccc(NS(=O)(=O)c2cc3c4c(c2)C(C)C(=O)N4CCC3)c1 (centres undefined)	0	0	0	-1	.
SMILES	D1 potentiator	TRHR agonist	D1 ag	TRHR enhancer	D1 antag
CC(=O)N1CCc2c(sc3c2c(=O)n(-c2ccccc2C)c(=O)n3CC(=O)Nc2ccccc2)C1	-2	0	0	48*	3
CC(C)(C)OC(=O)N1CCCN(C(=O)Nc2ccc(C(F)(F)F)cc2)CC1	-4	-1	4	-9	-31*
CCOC(=O)C1=C(c2ccccc2)N=c2s/c(=C\c3cccc(O)c3)c(=O)n2C1c1cccs1 (centres undefined)	-1	1	8	11	-20
CC1CCCN(c2ncnc3c2nc2n3CCCCC2)C1 (centres undefined)	6	0	1	0	3
COc1ccc(CCNC(=O)c2ccc(Cl)c(S(=O)(=O)N3CCCC3)c2)cc1	-1	0	8	1	-50*
O=C(CN(c1ccccn1)S(=O)(=O)c1ccccc1)Nc1ccccc1	-2	1	3	39*	-5
COc1ccc(-c2noc(-c3cccc(OC)c3OC)n2)cc1	-4	1	8	1	-15
